# Compound activity from PubChem.
# Shown are actives, neighbours in structure and some others; about 7.4% of the full set was active somewhere.
# SNCA expr inhib: Primary qHTS assay for inhibitors of alpha-synuclein gene (SNCA) expression; HEK-293 SNCA-luciferase knock-in, luminescence, 24 h; Potency, µM (series often up to 57.2 µM), for inactives: at the top dose activity change, negative = inhibition, actives largely listed as inhibitors; hit rate 0.17% among 140,000; AID 1671194, 2021;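 note: plate controls were DMSO cells for no effect and cell-free wells for full effect; nearly all actives have a fitted effect of over 45% in size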
# SNCA viab count: GF-AFC viability counterscreen for inhibitors of alpha-synuclein gene (SNCA) expression; Potency, µM (series often up to 57.1 µM), inactives show top-dose activity change, negative = cytotoxicity, hits mostly cytotoxic; hit rate 0.12% among 150,000; HEK-293-SNCA-luc viability, GF-AFC fluorescence, 24 h;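 note: 0% = DMSO-treated cells and -100% = medium-only wells without cells; nearly all actives have a fitted effect of over 30% in size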
#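 HEK-293-SNCA-luc cells (1500/well) plated 24 h, then exposed 24 h to a dilution series; GF-AFC added 30 min at 37C, fluorescence 405/540 nm; normalised to medium-only and DMSO wells, Hill fit.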
# HEK cytotox: Cytotoxic Profiling in HEK 293 Cell Line of Diverse Libraries Using Quantitative High-Throughput Screening; hit rate 6.6% among 94,000; HEK 293 viability, ATP luminescence (CellTiter-Glo), 48-72 h; Potency, µM (series often up to 115 µM), for inactives: top-dose activity change, negative = cytotoxicity, actives largely listed as inhibitors; note: nearly all actives have a fitted effect of over 60% in size
#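 Luminescence from cellular ATP, measured with CellTiter-Glo, indicates HEK 293 viability. Cells plated at 250 cells/well are treated with compound for 48 or 72 hr at 37 degree Celsius before reagent addition.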
# Luciferase inh: Firefly luciferase inhibition profiling of diverse chemical library using quantitative high-throughput screening. Potency, µM (highest dose often 115 µM), usual class: inhibitors. purified P. pyralis luciferase, luminescence, biochemical. hit rate 2.5% among 76,000; note: nearly all actives have a fitted effect of over 65% in size
# Target sequence (P08659 whole entry, looked up): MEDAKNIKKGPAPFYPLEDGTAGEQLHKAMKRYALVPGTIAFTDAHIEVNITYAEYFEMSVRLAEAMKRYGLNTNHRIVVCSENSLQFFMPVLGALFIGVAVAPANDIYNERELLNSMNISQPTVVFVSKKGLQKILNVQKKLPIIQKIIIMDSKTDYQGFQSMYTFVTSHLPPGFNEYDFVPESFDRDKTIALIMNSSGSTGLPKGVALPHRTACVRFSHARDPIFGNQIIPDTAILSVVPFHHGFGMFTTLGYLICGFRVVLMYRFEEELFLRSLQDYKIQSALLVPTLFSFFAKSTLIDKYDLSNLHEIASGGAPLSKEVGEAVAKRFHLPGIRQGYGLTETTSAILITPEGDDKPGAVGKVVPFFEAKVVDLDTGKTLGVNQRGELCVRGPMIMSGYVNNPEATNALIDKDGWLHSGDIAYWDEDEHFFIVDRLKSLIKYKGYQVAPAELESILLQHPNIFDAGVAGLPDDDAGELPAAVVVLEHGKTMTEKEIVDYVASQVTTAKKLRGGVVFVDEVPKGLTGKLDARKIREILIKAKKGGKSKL
#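 FLuc 10nM, D-luciferin 10uM, ATP 10uM, Mg acetate 10mM, Tris acetate pH 7.5, Tween/BSA; cpd qHTS; enzyme added last; CCD luminescence.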
# hNpr1 antagonist: Natriuretic polypeptide receptor (hNpr1) antagonism - Primary qHTS. Atrial natriuretic peptide receptor 1 (Homo sapiens), P16066. HEK293 hNpr1 GloSensor cGMP, ANP-stimulated luminescence. Potency, µM (doses to about 46.3 µM), inactives show top-dose activity change, negative = inhibition, hits mostly inhibitors. hit rate 1.6% among 76,000. AID 1347048, 2019; calls by dose curve; note: nearly all actives have a fitted effect of over 60% in size
#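 HEK293 cells stably expressing human Npr1 and cGMP GloSensor pGS-40F, loaded 2 h with 2% GloSensor reagent, given compound 30 min at room temperature. Luminescence read before and 20 min after 0.1 nM hNppA.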
# 3T3 cytotox: Cytotoxic Profiling in NIH 3T3 Cell Line of Diverse Libraries Using Quantitative High-Throughput Screening. NIH 3T3 viability, CellTiter-Glo ATP luminescence, 48-72 h. Potency, µM (titrated, usually from 96.7 µM), for the others: at the highest dose activity change, negative = cytotoxicity, usual class: inhibitors. hit rate 4.3% among 94,000. AID 1345082, 2018; note: nearly all actives have a fitted effect of over 55% in size
#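 ATP-dependent luminescence (CellTiter-Glo) served as the viability signal for NIH 3T3 cells treated with compound for 48 or 72 hr at 37 °C.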
# Numbers without * were called inactive; i = inactive; ? = inconclusive; / = no result given; [ ] = dose if it differs, or a comment. Unless noted, calls come from the whole dose curve; as a rule, active = well fitted curve in the direction sought with a large enough effect; inconclusive = small, poorly fitted or top-dose-only effect, or another doubt; inactive = no such curve, though single readings can be large; an effect the other way counts as inactive or inconclusive. Unless noted, % is set by controls: 0 for no effect and ±100 for the full control effect; potency is the fitted concentration of half-maximal effect.
SMILES,SNCA expr inhib,SNCA viab count,HEK cytotox,Luciferase inh,hNpr1 antagonist,3T3 cytotox
C=CCN1CC(C)(C)CN(S(=O)(=O)c2ccc(C)cc2)CC1=O,/,/,-8%,/,/,?
CC1=NOC2(CCCN(C(=O)c3ccccc3)C2)C1 (stereo unspecified),7%[87.6 µM],-3%[87.6 µM],i,/,/,-4%[174 µM]
CN(C)Cc1ccc(-c2cc3c(ccn3Cc3cccnc3)c(C3=CCOCC3)n2)cc1,-13%[87.6 µM],-24%[87.6 µM],56µM*,i,-9%[70.6 µM],25µM*
CCn1cc(-c2ccc(Cl)cc2)cc1C(=O)N1CCCN(C)CC1,11%,4%,25µM*,i,-9%,18µM*
O=C(C1CCN(c2nc3ncccc3o2)CC1)N1CCN(Cc2ccccc2)CC1,13%,-2%,?,/,/,-25%
CCOC(=O)c1ccc(NC(=O)N2Cc3[nH]cnc3C[C@H]2c2nc(-c3cccc(C)c3)no2)cc1,?,?,?,?,-30%,?
COc1ccc(C2Cn3cnc(C(=O)N4CCC(C(=O)Nc5ccc(F)c(C)c5)CC4)c3CO2)cc1 (stereo unspecified),-13%,6%,4%,i,-9%,i
O=C1Nc2ccccc2CN(Cc2ccccc2)C12CCNC2 (stereo unspecified),19%[87.6 µM],-3%[87.6 µM],?,/,/,89µM*
COCCC1(NC(=O)C(C)c2ccccc2)CCN(S(C)(=O)=O)CC1 (stereo unspecified),-14%,20µM*,-12%,i,-1%,-18%
O=C(Nc1ccc(OC(F)(F)F)cc1)c1cc(-c2ccc[nH]2)n[nH]1,14%,-16%,13µM*,?,1%,25µM*
O=C(Nc1ccc2c(c1)OCCO2)N1CCN(C(=O)N2CC3CC(C2)[C@H]2CCCC(=O)N2C3)CC1 (stereo partly specified),109%,3%,14%,i,2%,3%
CCOc1ccc(C(=O)NC2CCN(c3cc(-c4ccc(Cl)cc4)[nH]n3)C2)cc1 (stereo unspecified),-24%,-12%,?,i,-18%,?
COc1ccc(-c2cc(-c3ccc(CO)cc3)cn3cncc23)cc1,3%[87.6 µM],-3%[87.6 µM],79µM*,i,-17%[70.6 µM],?
CN(C)C(=O)c1nc2cccnc2n(CCc2ccccc2)c1=O,6%[87.6 µM],-4%[87.6 µM],0%[172 µM],/,/,2%[138 µM]
CC1(c2ccccc2)N(Cc2cccnc2)C(=O)OC12CCN(C(=O)c1ccc(Oc3ccccc3)cc1)CC2 (stereo unspecified),-32%,-29%,25µM*,i,-14%,?
COCCN1C[C@H]2COc3ccccc3[C@H]2N(C(=O)CC(C)(C)C)CCC1=O,/,/,?,/,/,-20%
CC(C)c1ccc(CC(=O)N2CCCc3ncc(C(=O)NCc4ccc(F)cc4)cc32)cc1,-3%,-12%,?,i,-21%,?
Nc1ccccc1CN1CCCC2(Cc3ccccc3CNC2=O)C1 (stereo unspecified),3%,-10%,?,/,/,-18%
CCc1nc2c(c(-c3ccc(Cl)cc3)n1)CN(Cc1ccccn1)CC2,5%,6%,0%,i,2%,-20%
OC[C@@H]1CN(Cc2ccc(F)cc2)C[C@H]1c1nc(-c2ccncc2)no1,-18%,-18%,?,?,14µM*,?
Cc1ccc(CNC(=O)C2CCCCc3nnc(-c4ccccc4)n32)o1 (stereo unspecified),23%,12%,-3%,/,/,-14%
CCNc1cc(N2CCC(CCC(=O)NCc3cccc(F)c3)CC2)ncn1,?,7%,?,?,?,?
COc1ccc2nc(C[C@@H]3C[C@@H](C(C)C)[C@H](CN(Cc4ccccc4F)Cc4ccccc4F)C=C3C)[nH]c2c1,?,-18%,?,i,1%,14µM*
Cc1nc2cccnc2n1CC1CCCN(S(=O)(=O)c2ccc3c(c2)CCCC3)C1 (stereo unspecified),-19%,-8%,?,i,?,?
Cc1ccc(-c2cc3c(=O)n(CCNC(=O)c4ccc(N(C)C)cc4)ccn3n2)cc1C,52%,1%,-3%,i,1%,i
SMILES,SNCA expr inhib,SNCA viab count,HEK cytotox,Luciferase inh,hNpr1 antagonist,3T3 cytotox
CCc1[nH]c2ccc(CNC(=O)c3coc(CN4CCOCC4)c3)cc2c1C,-1%,0%,-26%,32µM*,2%,-13%
COC1CN(C(=O)Nc2cccc(C#N)c2)CCC(=O)N(C)c2ccccc21 (stereo unspecified),-24%[25.6 µM],3%[23.9 µM],-16%[57.5 µM],/,/,?
CCN1C(=O)CCc2cc(NC(=O)c3ccc(F)cc3)ccc21,124%,-2%,40µM*,?,2%,?
Cc1cc(Cl)ccc1S(=O)(=O)N1CCCC(Cn2c(C)nc3cccnc32)C1 (stereo unspecified),?,-25%,20µM*,i,?,11µM*
COC(=O)N1CCC(C(=O)N2CCCC(c3nc4ccncc4[nH]3)C2)CC1 (stereo unspecified),23%,1%,2%,/,/,1%
COc1ccc(CN2CCCn3nc(C)c(-c4ccccc4C(C)C)c32)cc1O,-27%[87.6 µM],-22%[87.6 µM],63µM*,i,?,35µM*
O=C(N1CCC(Cc2nc(-c3ccc(F)cc3)no2)CC1)C1(c2ccccc2)CC1,-19%,4%,?,i,?,?
CC(=O)Nc1ccc(CN2C[C@@H](F)[C@@H](OCc3nc4cc(C)c(C)cc4[nH]3)C2)cc1,-3%[87.6 µM],4%[87.6 µM],?,i,0%[70.6 µM],?
Cc1cc(Cl)ccc1S(=O)(=O)N1CCC(Oc2ccc(C(N)=O)cn2)CC1,-29%,?,25µM*,i,?,?
CCOc1ccc(C(=O)NC2CCCN(c3cc(-c4ccc(OC)cc4)[nH]n3)C2)cc1OCC (stereo unspecified),7%,1%,?,i,1%,-15%
CC(C)CN1C[C@H](COCc2ccccc2)Oc2ccncc2[S+]1(=O)[O-],-13%[25.6 µM],6%[23.9 µM],?,/,/,?
Cn1nc(C2CC2)cc1NC(=O)c1ccccc1Cl,82%[87.6 µM],-4%[87.6 µM],-10%[172 µM],/,/,-20%[138 µM]
